Screens (PubChem BioAssay)
DT40 TDP1 CPT: growth inhibition of DT40 Tdp1-/-;hTDP1 cells with camptothecin (screen for TDP1 inhibitors); chicken DT40 Tdp1-/-;hTDP1 cells + 20 nM CPT, ATP luminescence, 48 h; Potency, µM (doses to about 46.2 µM), most hits filed as inhibitors; actives 12% (n = 420,000); AID 686979; also: nearly all actives have a fitted effect of over 55% in size
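Chicken DT40 Tdp1-/- cells stably complemented with human TDP1 were seeded at 400 cells/well in medium containing 20 nM camptothecin, exposed to pin-transferred compounds, and grown at 37 °C for at least 48 hr. Viability was read as ATP luminescence.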
IL1B secr inh: inflammasome signaling inhibition, IL-1 beta readout; THP-1 LPS/ATP IL-1B secretion, AlphaLISA, 16 h; stronger effect = lower value; activity change, % at 57.5 µM; actives 4.7% (n = 360,000); AID 743279; in the data active = activity change below about -50%; inconclusive = mostly about -30% to -49%
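THP-1 cells pretreated 1 hr with compounds (up to 57.5 uM final), then stimulated with LPS (250 ng/mL final) plus ATP (1.25 mM final); secreted IL-1B measured by AlphaLISA after 16 hr, decreased signal indicating inhibition.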
HT1080 IDH1KD tx: toxicity to HT-1080 IDH1 knockdown cells (counter line); HT-1080 IDH1 knockdown viability, ATP luminescence, 48 h; Potency, µM (series often up to 46.1 µM), most hits filed as cytotoxic; actives 2% (n = 360,000)
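CellTiter-Glo luminescence after 48 h compound exposure at 37 degrees C of IDH1-knockdown HT-1080 cells in 5% FBS RPMI. %Activity scaled between DMSO wells and cell-free media wells, with curves fitted and assigned curve classes.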
HT1080NT lethal: kills 2HG-producing HT-1080-NT fibrosarcoma cells | HT-1080-NT fibrosarcoma viability, CellTiter-Glo ATP luminescence, 48 h | Potency, µM (titrated, usually from 46.1 µM), usual class: cytotoxic | actives 1.6% (n = 360,000);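 also: NT is the 2HG producing partner of a matched IDH1 knockdown line; nearly all actives have a fitted effect of over 55% in size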
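750 cells/well, RPMI + 5% FBS; 2 h settle, compound pin-transfer, 48 h at 37 degrees C. CellTiter-Glo 10 min RT, luminescence. Normalized to DMSO and media-only wells.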
TDP1 cell noCPT: qHTS for Inhibitors of human tyrosyl-DNA phosphodiesterase 1 (TDP1): qHTS in cells in absence of CPT; DT40 Tdp1-/- hTDP1 cells, no CPT, ATP luminescence, 48 h; Potency, µM (doses to about 46.2 µM), actives largely listed as inhibitors; actives 15% (n = 420,000); also: nearly all actives have a fitted effect of over 55% in size
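A cellular qHTS used chicken DT40 cells lacking endogenous Tdp1 but carrying stably transfected human TDP1. Compounds were applied without camptothecin, and cell growth kinetics were judged by ATP-dependent luminescence after ≥48 hr.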
ELG1 DNA repair: blocks ELG1-dependent DNA repair in HEK293T cells; HEK293T ELG1-luciferase reporter, luminescence, 16 h; DNA damage induced by 5-fluorouridine; Potency, µM (series often up to 46.1 µM), usual class: inhibitors; actives 2.3% (n = 330,000); AID 504467; also: nearly all actives have a fitted effect of over 55% in size
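In this reporter screen, reduction of luminescence relative to DMSO vehicle indicated activity. Compounds and 5-fluorouridine were added together to 2,000 cells per well, incubated for 16 hr at 37 °C, then developed with ONE-Glo.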
Numbers stand for hits; 0 = inactive; ? = inconclusive; - = no result given; [ ] = another dose, or the depositor's remark. Only some compounds are listed: those with a hit (about 19% of all), similar ones and a draw of the others. Unless noted, calls follow the shape of the dose curve; as a rule, active = well fitted curve in the direction sought with a large enough effect; inconclusive = small, poorly fitted or top-dose-only effect, or another doubt; inactive = no such curve, though single readings can be large; an effect the other way counts as inactive or inconclusive.

SMILES	DT40 TDP1 CPT	IL1B secr inh	HT1080 IDH1KD tx	HT1080NT lethal	TDP1 cell noCPT	ELG1 DNA repair
O=C(c1cc(COc2ccc3ncccc3c2)on1)N1CCCC(O)C1 (centres undefined)	?	0	0	0	21µM	?
Cc1cnc(CNc2ncncc2-c2cccc(C#N)c2)cn1	0	-	-	-	0	-
OCCCNc1c2ccccc2nc2ccccc12	12µM	-104	12µM	23µM	9.2µM	?
Cc1cccc(NC(=O)c2ccc3c(O)c(S(=O)(=O)c4ccccc4)c(=O)[nH]c3c2)c1C	0	-	-	-	0	-
COc1ccc(Cl)cc1C(=O)NC(=S)Nc1cc(-c2nc3ccccc3[nH]2)ccc1C	?	0	?	0	15µM	0
CCCCOc1ccc(-c2nn(-c3ccccc3)cc2C2NC(=O)NC(C)=C2C(=O)OC)cc1 (centres undefined)	0	-	-	-	0	-
CCOC(=O)C1=CN(Cc2cccc(F)c2)S(=O)(=O)NC1c1ccc(F)c(Cl)c1 (centres undefined)	?	0	?	25.9µM	?	?
COC(=O)c1ccc(NC(=O)c2cc(-c3ccccn3)nc3ccccc23)cc1	0	0	0	0	0	0
COc1ccc(C)cc1NC(=O)C(=O)NNC(=O)COc1ccc(Cl)cc1	?	0	?	?	23µM	?
O=C(CSc1ncc(-c2ccccc2)[nH]1)Nc1cccc(Br)c1	23µM	-	-	-	?	-
C[C@H]1COC(=O)[C@@H](CC(=O)OC(C)(C)C)C/C=C\C[C@@H](CC(=O)N(CCO)Cc2ccccc2)C(=O)N1	?	0	0	0	?	0
COc1ccc(NC(=O)CC2C(=O)N(c3cccc(OC)c3)C(=O)N2CCC2=CCCCC2)cc1 (centres undefined)	?	-	-	-	23µM	-
Cc1nn(C(C)C(=O)c2cccc(Cl)c2)c(C)c1[N+](=O)[O-] (centres undefined)	0	0	0	0	0	0
O=C(COc1ccccc1)N(Cc1cccnc1)c1nc2c(F)cc(F)cc2s1	0	-	-	-	?	-
CC(=O)C1=C(O)C(=O)N(c2ccc(Br)cc2)C1c1ccccc1[N+](=O)[O-] (centres undefined)	0	0	0	0	0	0
COc1ccc(-c2nc(C(=O)N3CCN(C)CC3)sc2-c2ccc(OC)cc2)cc1	0	-	-	-	0	-
COc1ccc(N2CCN(S(=O)(=O)CCNC(=O)c3ccc(OC(C)C)cc3)CC2)cc1	0	-	-	-	0	-
CN(Cc1ccc(Cl)cc1Cl)C(=O)c1cccc(S(=O)(=O)N2CCN(c3ccccc3)CC2)c1	26µM	?	0	0	16µM	?
COc1cc(CN(CC(C)C)S(=O)(=O)c2ccccc2Br)cc(OC)c1	?	0	0	0	?	0
CC(C(=O)NC(=O)NC1CCCCC1)N1CCN(c2ccc(O)cc2)CC1 (centres undefined)	?	0	0	0	0	0
O=c1oc2cc(OCCO)ccc2c2c1CCCC2	0	0	0	0	0	?
COc1ccc(/C=C2/Sc3ccc(C(=O)N4CCc5ccccc5C4)cc3NC2=O)cc1	0	0	0	0	0	0
CC(C)C1C(=O)N(Cc2cn(Cc3ccco3)nn2)CCS(=O)(=O)N1Cc1ccc(-c2ccccc2)cc1 (centres undefined)	?	0	?	?	18.4µM	-
COC(=O)[C@]12CCCCC=C1N(Cc1ccc(Cl)cc1Cl)C(=O)[C@H](CC(=O)N1CCC(c3ccccc3)CC1)C2	?	0	0	0	?	-
CCc1cccc(CC)c1N1C(=O)C2=C(SCCCS2)C1=O	?	0	0	0	?	-
SMILES	DT40 TDP1 CPT	IL1B secr inh	HT1080 IDH1KD tx	HT1080NT lethal	TDP1 cell noCPT	ELG1 DNA repair
Nc1nn2c(-c3ccccc3)cc(=O)[nH]c2c1N=Nc1ccc(O)cc1	?	0	?	0	?	?
C=CC[C@@H](CC(=O)OC(C)(C)C)C(=O)OC[C@H]1CCCN1C(=O)[C@@H](CC=C)CC(=O)N[C@H](CO)Cc1ccccc1	?	0	0	0	?	16µM
COc1ccc(Cl)cc1NC(=O)CN(C)C(=O)c1ccc(-n2cncn2)cc1	0	0	0	0	0	0
COc1ccc(CN2CCN(C(=O)C3CCN(C(=O)Nc4ccccc4)CC3)CC2)cc1OC	0	0	0	0	?	?
CC(=O)N1c2ccc(S(=O)(=O)NCCC(=O)Nc3ccc(F)cc3)cc2CC1C (centres undefined)	?	0	0	0	?	0
C[C@@H]1CN([C@H](C)CO)C(=O)CCCn2nncc2CO[C@H]1CN(C)S(=O)(=O)c1cccc(C#N)c1	0	0	0	0	0	-
C[C@H]1CN([C@@H](C)CO)C(=O)Cc2cc(NC(=O)CCC(F)(F)F)ccc2O[C@H]1CN(C)Cc1ccc(-c2ccccc2)cc1	?	0	21µM	23µM	?	?
Cc1cccc(C(=O)NC2CCN(S(=O)(=O)c3ccccc3)CC2)c1	0	0	0	0	0	0
Cc1ccc(O)c(-c2cc(-c3ccccc3[N+](=O)[O-])[nH]n2)c1	0	-87	0	0	0	0
CCCNC(=O)c1cnn(-c2ccc(C)c(C)c2)c1C1CCN(C(=O)OC(C)(C)C)CC1	?	-	-	-	23.1µM	-
O=C1C=C(c2ccc(CO)cc2)C[C@@H](c2ccc(F)cc2)C1	0	0	0	0	23µM	-
Cc1[nH]c2ccccc2c1C(=O)C(C)OC(=O)c1ccc([N+](=O)[O-])o1 (centres undefined)	?	-61.8	?	?	16.4µM	0
COc1ccc(OCc2cc(-c3ccc(Cl)cc3)no2)cc1	0	0	0	?	0	0
Cc1cc(S(=O)(=O)N2CCOCC2)ccc1NC(=O)c1ccc(F)cc1	0	0	0	0	0	0
CN(C)S(=O)(=O)c1ccc(NC(=O)Cn2nc(-c3ccc4c(c3)OCCO4)ccc2=O)cc1	?	0	0	0	20.6µM	-
O=C(COc1ccccc1)Nc1nnc2n1CCS2	0	-	-	-	0	-
CCOc1ccc(CCNC(=O)CCn2c(=O)c3cccn3c3ccc(F)cc32)cc1OCC	?	-	-	-	13µM	-
COC(=O)Cn1c2c(c3cc(C)ccc31)CCCC2	0	0	0	0	0	0
COc1ccccc1CNC(=O)C(=O)NCC(c1ccco1)N1CCOCC1 (centres undefined)	0	0	0	0	0	0
Cc1cccc(NC(=O)c2cc(S(=O)(=O)NCCc3ccccc3)ccc2F)c1C	0	-	-	-	0	-
CN(CCc1ccccc1)C(=O)c1ccc(NC(=O)Cc2ccc(NC(=O)C3CCN(C(=O)C4CC4)CC3)cc2)cc1	23.1µM	-56.1	0	0	?	-
COc1cnc(-c2ccccn2)nc1Oc1c(C)cccc1C	3.3µM	0	?	0	3.3µM	?
CN(C)CCCNc1ncnc2sc(-c3ccccc3)cc12	?	-76	0	0	16µM	0
CC(=O)Nc1ccc(S(=O)(=O)NCCSCc2ccccc2Cl)cc1	9.2µM	0	?	0	18µM	0
CC(=O)Nc1ccc(-c2csc(NC(=O)CCCc3cccs3)n2)cc1	0	0	0	0	0	18.4µM
